Our source for the growth values is PubChem BioAssay (NCI).

Test in all cases: NCI-60 one-dose screen, 48 h (100 = growth as untreated, 0 = no growth, -100 = all killed)
Holding throughout (conditions): 10 µM unless noted

In assay [1] the test system is HCT-15 colon.
The test system of assay [2] is HT29 colon.
Assay [3] has as its system SNB-19 CNS.
Assay [4] deals with U251 CNS.
Assay [5] deals with PC-3 prostate.
Assay [6] has as its system SK-MEL-5 melanoma.
Assay [7] relates to UACC-62 melanoma.
Assay [8] concerns LOX IMVI melanoma.
Assay [9] deals with SK-MEL-28 melanoma.
For assay [10], the system named is SK-MEL-2 melanoma.
The subject of assay [11] is EKVX NSCLC.
In assay [12] the test system is SN12C renal.
Assay [13] relates to UO-31 renal.
For assay [14], the system named is TK-10 renal.
Assay [15] concerns CAKI-1 renal.
For assay [16], the system named is A498 renal.
The test system of assay [17] is CCRF-CEM leukemia.
The subject of assay [18] is MOLT-4 leukemia.
In assay [19] the test system is ACHN renal.
The test system of assay [20] is SNB-75 CNS.

The panel holds about 83,000 compounds, 20% with a hit somewhere; the sample as a whole holds those more often.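 Cell lines were cultured in 96-well plates, exposed to a single compound concentration, and assessed for percent growth 48 hours later.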 A number with no mark means an inactive call. Active and inactive are the calls of the source. How the source made its calls: active means growth percent below 10; inactive means the rest.

On to `Clc1cc(Cl)cc(N2N=C(c3cccc(Nc4ccncc4)c3)CC2c2ccc3c(c2)OCO3)c1` (configuration not stated), for which the growth in [1] was -66.7% (active); in assay [2], 0.164% (active); in assay [3], 81.9%; in assay [4], -43.6% (active); in assay [5], 28.7%; in assay [6] it was 58.9%. Moreover, the growth in [7] is 97.6%; in [8], -84.3% (active); in assay [9], -82.4% (active); in [10], 81.7%; in assay [11], 78.8%; in [12], 64.6%. In addition, the growth in [13] was 39.5%; in assay [14] it was 65.7%; in assay [15], 16.4%; in assay [16], 96.6%; in assay [17] it was -1.31% (active); in assay [18], -0.295% (active).
Consider `COc1ccc(/C=C2\COc3ccc(-c4ccccc4)cc3C2=O)cc1O`, for which the growth in assay [1] is 19.6%; in assay [2] it was 25.8%; in [3], 71.8%; in [4], 5.71% (active); in assay [5], 27.8%; in [6], 32.3%. In addition, the growth in [7] was 41%; in [8] it was -13.5% (active); in assay [9], 46.7%; in assay [10], -29.6% (active); in assay [11], 105%; in assay [13], 40.6%. Besides, the growth in assay [14] was 67.7%; in assay [19] it was 47.3%; in [15] it was 126%; in [16], 55.6%; in assay [17] it was -30.6% (active); in assay [18], -18.2% (active).
Turning to `O=C(O)c1cn(C2CC2)c2cc(N3CCN(C(=O)C[n+]4cccc5ccccc54)CC3)c(F)cc2c1=O`, the growth in [1] was 55%; in assay [2], 78.7%; in assay [3], 83.8%; in assay [4], 64.4%; in assay [5], 77.1%; in [6] it was 94.6%. Besides, the growth is 42.7% in [7]; 20.7% in assay [8]; 56.8% in assay [9]; 72.5% in assay [10]; 102% in assay [11]; 33.1% in assay [12]. Also, the growth in assay [13] was 67.1%; in assay [19], 61%; in assay [15], 81.3%; in assay [16] it was 99.4%; in assay [17] it was -37.5% (active); in [18], 5.51% (active).
In the case of `CC(=O)N1N=C(c2cccc(Nc3ccncc3)c2)CC1c1ccccc1` (configuration not stated), the growth in assay [1] was 82.8%; in assay [2], 33.2%; in [3] it was 91.8%; in assay [4], 72.9%; in [5], 75.9%; in [6], 82%. The growth in [7] is 86.7%; in [8], 90.9%; in assay [9], 86.5%; in assay [10], 100%; in assay [11], 83.9%; in assay [12] it was 81.7%. In addition, the growth in [13] is 80.6%; in assay [14] it was 99.5%; in [19] it was 94.6%; in [15] it was 77.2%; in assay [16], 70%; in [17] it was 84.1%. Further, in assay [18], the growth was 81.4%.
`Cc1ccc(C(c2c(O)c3cc(Br)ccc3[nH]c2=O)c2c(O)c3cc(Br)ccc3[nH]c2=O)cc1`: the growth in assay [1] was 79.1%; in assay [2] it was 97.5%; in [3], 93%; in assay [4] it was 83.7%; in assay [5], 75.5%; in assay [6] it was 73.3%. The growth in assay [7] was 63.2%; in assay [8] it was 84.1%; in assay [9] it was 89.6%; in assay [10], 90.2%; in assay [11], 71.2%; in assay [12], 94.5%. Further, the growth is 59.5% in [13]; 106% in [14]; 73.5% in [19]; 76.5% in [15]; 79.6% in [16]; 80.3% in [17]. In addition, the growth in [18] is 66.6%.
On to `CCOC(=O)N1CCN(CCCCl)CC1`, for which the growth was 105% in assay [1]; 107% in assay [2]; 97.6% in [3]; 95.6% in assay [4]; 101% in assay [6]; 93.5% in assay [7]. Moreover, the growth in [8] was 99.5%; in assay [9], 106%; in [10], 103%; in assay [12] it was 99%; in assay [13] it was 89.5%; in assay [14] it was 92.1%. Moreover, the growth was 97.4% in [19], 101% in [15], 110% in assay [17] and 98.7% in assay [18].
Consider `CCOC(=O)c1ccc(Nc2ccnc(SCC(=O)c3ccc(C#N)cc3)n2)cc1`, for which the growth is 75.8% in [1]; 102% in [20]; 89.9% in [3]; 84.8% in assay [4]; 39.6% in [5]; 37.5% in [6]. For the same molecule, the growth in assay [7] was 39.3%; in assay [8], 80.3%; in assay [9], 80.8%; in assay [10], 71.1%; in assay [11] it was 73.4%; in assay [12] it was 73.8%. Besides, the growth in [13] is 48%; in assay [14], 90.4%; in [19], 80%; in [15], 57.1%; in assay [16], 50.2%; in [17], 17.5%. For the same molecule, the growth in [18] was 16.3%.
